In PubChem BioAssay (EPA / NIEHS):
Calls of active or inactive are those of the source. Rule for the calls: active = hit-call score of the fitted dose curve at least 0.9, where 1 is the maximum; inactive = score below 0.9.

Experiments:
[1] = read-out: Vascular endothelial growth factor receptor 2 (Homo sapiens) (UniProt P35968); test: BSK_4H_VEGFRII: BioMAP Diversity Plus: 4H Assay for Vascular endothelial growth factor receptor 2 (VEGFR2) Biomarker Activity (AID 2283031); conditions: primary human endothelial cells (HUVEC); actives raise or lower the signal
Summary of the method: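 Primary human umbilical vein endothelial cells (4H system), 24 h exposure; cell-surface VEGFR2 measured by ELISA. Bidirectional fitting versus DMSO; cytotoxicity checked in parallel by SRB total-protein staining.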

[2] = read-out: Human Leukocyte Antigen - DR isotype (HLADR), HLA-DRA (gene 3122); test: BSK_BE3C_HLADR: BioMAP Diversity Plus: BE3C Assay for Human Leukocyte Antigen - DR isotype (HLADR) Biomarker Activity (AID 2283032); conditions: primary human bronchial epithelial cells; actives raise or lower the signal
Summary of the method: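 Human primary bronchial epithelial cells (BE3C system) exposed to compound for 24 hours; cell-surface HLA-DR measured by ELISA, fitted bidirectionally relative to DMSO. Total protein by SRB in parallel cultures tracked cytotoxicity.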

[3] = read-out: Interferon-gamma inducible Protein 10 (IP10), CXCL10 (gene 3627); test: BSK_BE3C_IP10: BioMAP Diversity Plus: BE3C Assay for Interferon-gamma inducible Protein 10 (IP10) Biomarker Activity (AID 2283034); conditions: primary human bronchial epithelial cells; actives raise or lower the signal
Summary of the method: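 Primary human bronchial epithelial cells, with IP-10 measured by ELISA 24 hours after chemical dosing. Bidirectional fit against DMSO; cytotoxicity checked by SRB total protein staining in parallel cultures.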

[4] = read-out: Monokine induced gamma interferon (MIG), CXCL9 (gene 4283); test: BSK_BE3C_MIG: BioMAP Diversity Plus: BE3C Assay for Monokine induced gamma interferon (MIG) Biomarker Activity (AID 2283035); conditions: primary human bronchial epithelial cells; actives raise or lower the signal;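 note: MIG protein measured by ELISA in BE3C cultures after 24 h of dosing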
Summary of the method: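 Primary human bronchial epithelial cells treated for 24 h; MIG levels measured by ELISA, fitted bidirectionally versus DMSO. Parallel SRB total-protein staining assessed cytotoxicity.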

[5] = read-out: Plasminogen activator inhibitor-1 (PAI1), SERPINE1 (gene 5054); test: BSK_BE3C_PAI1: BioMAP Diversity Plus: BE3C Assay for Plasminogen activator inhibitor-1 (PAI1) Biomarker Activity (AID 2283037); conditions: primary human bronchial epithelial cells; actives raise or lower the signal
Summary of the method: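 Primary human bronchial epithelial cells (BE3C system) exposed 24 h; PAI-1 quantified by ELISA. Parallel sulforhodamine B staining of total protein flags cytotoxicity. Bidirectional fit versus DMSO.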

[6] = read-out: urokinase plasminogen activator (uPA), PLAU (gene 5328); test: BSK_BE3C_uPA: BioMAP Diversity Plus: BE3C Assay for urokinase plasminogen activator (uPA) Biomarker Activity (AID 2283038); conditions: primary human bronchial epithelial cells; actives raise or lower the signal;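 for outcome: uPA protein level quantified by ELISA in cell cultures; uPA read one day after compound addition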
Summary of the method: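 Primary human bronchial epithelial cells, uPA measured by ELISA 24 h after dosing. Bidirectional change relative to DMSO; cytotoxicity checked in parallel cultures by sulforhodamine B total-protein staining.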

[7] = read-out: Urokinase-type plasminogen activator receptor (uPAR), PLAUR (gene 5329); test: BSK_BE3C_uPAR: BioMAP Diversity Plus: BE3C Assay for Urokinase-type plasminogen activator receptor (uPAR) Biomarker Activity (AID 2283039); conditions: primary human bronchial epithelial cells; actives raise or lower the signal;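 note: cells exposed to compound for one day before measurement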
Summary of the method: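 Primary human bronchial epithelial cells dosed for 24 h; uPAR quantified by ELISA with bidirectional fitting against DMSO. Overt cytotoxicity assessed in parallel cultures by SRB total-protein staining (0.1% SRB, 560 nm).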

[8] = read-out: Interleukin-6 (IL6), IL6 (gene 3569); test: BSK_CASM3C_IL6: BioMAP Diversity Plus: CASM3C Assay for Interleukin-6 (IL6) Biomarker Activity for (AID 2283040); conditions: primary human coronary artery smooth muscle cells; actives raise or lower the signal
[9] = read-out: Interleukin-8 (IL8), CXCL8 (gene 3576); test: BSK_CASM3C_IL8: BioMAP Diversity Plus: CASM3C Assay for Interleukin-8 (IL8) Biomarker Activity (AID 2283042); conditions: primary human coronary artery smooth muscle cells; actives raise or lower the signal;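 note: IL-8 protein level quantified by ELISA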
[10] = read-out: Human Leukocyte Antigen - DR isotype (HLADR), HLA-DRA (gene 3122); test: BSK_CASM3C_HLADR: BioMAP Diversity Plus: CASM3C Assay for Human Leukocyte Antigen - DR isotype (HLADR) Biomarker Activity (AID 2283043); conditions: primary human coronary artery smooth muscle cells; actives raise or lower the signal;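 note: cell-surface HLA-DR protein level quantified by ELISA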
[11] = read-out: Macrophage colony-stimulating factor (MCSF), CSF1 (gene 1435); test: BSK_CASM3C_MCSF: BioMAP Diversity Plus: CASM3C Assay for Macrophage colony-stimulating factor (MCSF) Biomarker Activity (AID 2283044); conditions: primary human coronary artery smooth muscle cells; actives raise or lower the signal;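 note: M-CSF protein amount quantified by ELISA after 24 h exposure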
[12] = read-out: Low-density lipoprotein receptor (LDLR), LDLR (gene 3949); test: BSK_CASM3C_LDLR: BioMAP Diversity Plus: CASM3C Assay for Low-density lipoprotein receptor (LDLR) Biomarker Activity (AID 2283045); conditions: primary human coronary artery smooth muscle cells; actives raise or lower the signal;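 note: LDLR protein level on the cell surface quantified by ELISA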
[13] = read-out: Monocyte Chemoattractant Protein-1 (MCP1), CCL2 (gene 6347); test: BSK_CASM3C_MCP1: BioMAP Diversity Plus: CASM3C Assay for Monocyte Chemoattractant Protein-1 (MCP1) Biomarker Activity (AID 2283046); conditions: primary human coronary artery smooth muscle cells; actives raise or lower the signal;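 note: MCP-1 level quantified by ELISA 24 h after dosing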
[14] = BSK_CASM3C_Proliferation: Cell Proliferation Assessment in the BioMAP Diversity Plus: CASM3C Assay (AID 2283047); conditions: primary human coronary artery smooth muscle cells;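 note: sulforhodamine B total protein stain as relative cell number at 560 nm; sub-confluent cells exposed 48 h before staining; fitted both ways against DMSO so gain or loss of cell number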
[15] = read-out: Monokine induced gamma interferon (MIG), CXCL9 (gene 4283); test: BSK_CASM3C_MIG: BioMAP Diversity Plus: CASM3C Assay for Monokine induced gamma interferon (MIG) Biomarker Activity (AID 2283048); conditions: primary human coronary artery smooth muscle cells; actives raise or lower the signal
[16] = read-out: serum amyloid A (SAA), SAA1 (gene 6288); test: BSK_CASM3C_SAA: BioMAP Diversity Plus: CASM3C Assay for serum amyloid A (SAA) Biomarker Activity (AID 2283049); conditions: primary human coronary artery smooth muscle cells; actives raise or lower the signal;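 note: SAA protein level quantified by ELISA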
[17] = BSK_CASM3C_SRB: Viability Assessment in the BioMAP Diversity Plus: CASM3C Assay (AID 2283050); conditions: primary human coronary artery smooth muscle cells
[18] = read-out: Transforming growth factor beta 1 (TGFb1), TGFB1 (gene 7040); test: BSK_BE3C_TGFb1: BioMAP Diversity Plus: BE3C Assay for Transforming growth factor beta 1 (TGFb1) Biomarker Activity (AID 2283036); conditions: primary human bronchial epithelial cells; actives raise or lower the signal
Summary of the method: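 Primary human bronchial epithelial cells dosed with chemical; TGF-b1 measured by ELISA 24 h after dosing. Bidirectional curve fitting against DMSO negative control; SRB total-protein staining in parallel cultures gauged cytotoxicity.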

CCCO[Si](OCCC)(OCCC)OCCC
outcome [1]: inactive
outcome [2]: inactive
outcome [3]: inactive
outcome [4]: inactive
outcome [5]: inactive
outcome [6]: inactive
outcome [7]: inactive
outcome [8]: inactive
outcome [9]: inactive
outcome [10]: inactive
outcome [11]: inactive
outcome [12]: inactive
outcome [13]: inactive
outcome [14]: inactive
outcome [15]: inactive
outcome [16]: inactive
outcome [17]: inactive

CC(=O)OCC=C(C)CCC=C(C)CCC=C(C)C
outcome [1]: inactive
AC50 [2]: 3.97 µM (active)
AC50 [3]: 8.81 µM (active)
outcome [4]: inactive
outcome [18]: inactive
AC50 [5]: 0.016 µM (active)
outcome [6]: inactive
outcome [7]: inactive
outcome [8]: inactive
outcome [9]: inactive
outcome [10]: inactive
outcome [11]: inactive
outcome [12]: inactive
outcome [13]: inactive
outcome [14]: inactive
outcome [15]: inactive
outcome [16]: inactive
outcome [17]: inactive

CC1(C)[C@H](C=C(Cl)Cl)[C@H]1C(=O)OCc1cccc(Oc2ccccc2)c1
outcome [1]: inactive
outcome [2]: inactive
outcome [3]: inactive
outcome [4]: inactive
outcome [18]: inactive
outcome [5]: inactive
outcome [6]: inactive
outcome [7]: inactive
outcome [8]: inactive
outcome [9]: inactive
outcome [10]: inactive
outcome [11]: inactive
outcome [12]: inactive
outcome [13]: inactive
outcome [14]: inactive
outcome [15]: inactive
outcome [16]: inactive
outcome [17]: inactive

CCn1cc(C(=O)O)c(=O)c2ccc(C)nc21
outcome [1]: inactive
outcome [2]: inactive
outcome [3]: inactive
outcome [4]: inactive
outcome [5]: inactive
outcome [6]: inactive
outcome [7]: inactive
outcome [8]: inactive
outcome [9]: inactive
outcome [10]: inactive
outcome [11]: inactive
outcome [12]: inactive
outcome [13]: inactive
outcome [14]: inactive
outcome [15]: inactive
outcome [16]: inactive
outcome [17]: inactive

c1ccc(Sc2ccccc2)cc1
outcome [1]: inactive
AC50 [2]: 29.9 µM (active)
AC50 [3]: 30.1 µM (active)
outcome [4]: inactive
AC50 [18]: 20 µM (active)
AC50 [5]: 28.1 µM (active)
AC50 [6]: 25.6 µM (active)
outcome [7]: inactive
outcome [8]: inactive
outcome [9]: inactive
AC50 [10]: 20 µM (active)
AC50 [11]: 14.9 µM (active)
outcome [12]: inactive
outcome [13]: inactive
outcome [14]: inactive
outcome [15]: inactive
AC50 [16]: 20 µM (active)
AC50 [17]: 29.8 µM (active)

C[C@]12CC[C@@H]3c4ccc(O)cc4CC[C@H]3[C@@H]1CC[C@@H]2O
outcome [1]: inactive
outcome [2]: inactive
outcome [3]: inactive
outcome [4]: inactive
outcome [18]: inactive
outcome [5]: inactive
outcome [6]: inactive
outcome [7]: inactive
outcome [8]: inactive
outcome [9]: inactive
outcome [10]: inactive
AC50 [11]: 3.24 µM (active)
outcome [12]: inactive
outcome [13]: inactive
AC50 [14]: 13.4 µM (active)
AC50 [15]: 12.2 µM (active)
outcome [16]: inactive
outcome [17]: inactive

CCOC(=O)CCCCCCCCC(=O)OCC
outcome [1]: inactive
outcome [2]: inactive
outcome [3]: inactive
outcome [4]: inactive
outcome [18]: inactive
outcome [5]: inactive
outcome [6]: inactive
outcome [7]: inactive
outcome [8]: inactive
outcome [9]: inactive
outcome [10]: inactive
outcome [11]: inactive
outcome [12]: inactive
outcome [13]: inactive
outcome [14]: inactive
outcome [15]: inactive
outcome [16]: inactive
outcome [17]: inactive

c1ccc(OCCOc2ccccc2)cc1
outcome [1]: inactive
outcome [2]: inactive
outcome [3]: inactive
outcome [4]: inactive
outcome [5]: inactive
outcome [6]: inactive
outcome [7]: inactive
outcome [8]: inactive
outcome [9]: inactive
outcome [10]: inactive
outcome [11]: inactive
outcome [12]: inactive
outcome [13]: inactive
outcome [14]: inactive
outcome [15]: inactive
outcome [16]: inactive
outcome [17]: inactive

c1ccc2c(c1)-c1ccc3ccc4cccc5cc-2c1c3c45
outcome [1]: inactive
AC50 [2]: 2.57 µM (active)
outcome [3]: inactive
outcome [4]: inactive
outcome [18]: inactive
outcome [5]: inactive
outcome [6]: inactive
outcome [7]: inactive
outcome [8]: inactive
outcome [9]: inactive
outcome [10]: inactive
outcome [11]: inactive
outcome [12]: inactive
outcome [13]: inactive
outcome [14]: inactive
outcome [15]: inactive
outcome [16]: inactive
outcome [17]: inactive

CCC(=O)OCC=Cc1ccccc1
outcome [1]: inactive
outcome [2]: inactive
outcome [3]: inactive
outcome [4]: inactive
outcome [18]: inactive
outcome [5]: inactive
outcome [6]: inactive
outcome [7]: inactive
outcome [8]: inactive
outcome [9]: inactive
outcome [10]: inactive
outcome [11]: inactive
outcome [12]: inactive
outcome [13]: inactive
outcome [14]: inactive
outcome [15]: inactive
outcome [16]: inactive
outcome [17]: inactive

C=C(C)C(=O)OCCC(F)(F)C(F)(F)C(F)(F)C(F)(F)C(F)(F)C(F)(F)C(F)(F)C(F)(F)F
outcome [1]: inactive
outcome [2]: inactive
outcome [3]: inactive
outcome [4]: inactive
outcome [5]: inactive
outcome [6]: inactive
outcome [7]: inactive
outcome [8]: inactive
outcome [9]: inactive
outcome [10]: inactive
outcome [11]: inactive
outcome [12]: inactive
outcome [13]: inactive
outcome [14]: inactive
outcome [15]: inactive
outcome [16]: inactive
outcome [17]: inactive

CCCCN(CCO)CCO
outcome [1]: inactive
outcome [2]: inactive
outcome [3]: inactive
outcome [4]: inactive
outcome [5]: inactive
outcome [6]: inactive
outcome [7]: inactive
outcome [8]: inactive
outcome [9]: inactive
outcome [10]: inactive
outcome [11]: inactive
outcome [12]: inactive
outcome [13]: inactive
outcome [14]: inactive
outcome [15]: inactive
outcome [16]: inactive
outcome [17]: inactive
